This excerpt belongs to a sample that is enriched for the strongest signals.
B1: MIC13 (Toxoplasma gondii), A0A125YWL1 (protein)
chain: IQLRQHRNGLGVEQSFVSEETDIVGGRISSLQAELDSYCHNRYKQLCDGGNKKFCDKTGVARYGTGIQSQQTAEWRCYFAEVLKPSGRKVQCVDDCGNYFPCLGVVDPNDTFHATAHNQILNFIKDGVEKHCSPFQMAGNNYCQGVLADTVARKDTGTASQKAKAWRCYKKDSLTYEARSICVDNCGGEIECPGGRSETSGELLSQHYTREKELQKVIESQSAPCHDACVATPINPPICADTESLLQSTKRSRAQRFIDDACQKLFNCHCKKDKKFCTTVVARKDRGRAGSQNDAEWRCYSLEELDFQKTNPSCIDECGNELPCQGAVPEESTHHITWTKLPSKIDEATQKFCTERQRAANDYCASEFADSLARYGPGAGDQTSQFRCIKKAAMRADAEGQCADSCKGTETCGGGRSRLDGPLSVDDVLNAHEGISEAMKSASTEC
B2: Epa23 (Candida glabrata) (protein)
chain: MGSSHHHHHHSSGLVPRGSHMIPNPFEGTINNFPSGCSPNHGLYNRGLTMELYNYSYIHPQSIQSYFNTSTLKKMEKGQCWDPSYLDVNYPRTGYKTHNRFAKVNGIDGILDFEFNPTRSCVPSKGQLPQNYNYPLQFTLSNFTMLLYGYFKPKVTAKHTFTIFADDLLFLNFGAGNAFDCCQQQDTIDDFGNYQAYALWGSDTQQNTLTVNLDANIYYPIRMFYNNRDFKGALNMYFTTDESNTKINDFSGYLFNIPDSSEGCPAHISYETECGNVSG

Key:
Assay in all cases: glycan array binding signal (z-score within array); higher = stronger binding
Conditions in all cases: glycan notation: IUPAC condensed, linker removed
[1] = molecular target: Gal(b1-3)GalNAc(b1-4)[Neu5Gc(a2-3)]Gal(b1-4)Glc
Procedure, shortened: (§1)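 The Consortium for Functional Glycomics database supplied 3228 glycan arrays, of which those lacking an available protein sequence were dropped. The binding signal, a within-array Z-score, was averaged across arrays of the same protein sequence and across linkers. Negative scores can be read as non-binding.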

[2] = molecular target: Neu(a2-3)Gal(b1-4)Glc
Procedure, shortened: as §1

[3] = molecular target: Neu(a2-6)Gal(b1-4)Glc
Procedure, shortened: as §1

[4] = molecular target: Neu5Ac(a2-3)Gal(b1-3)GalNAc(b1-4)Gal(b1-4)Glc
Procedure, shortened: as §1

[5] = molecular target: Neu5Ac(a2-3)Gal(b1-3)GlcNAc(b1-3)[Fuc(a1-3)[Gal(b1-4)]GlcNAc(b1-6)]Gal(b1-4)Glc
Procedure, shortened: as §1

[6] = molecular target: Neu5Ac(a2-3)Gal(b1-4)[Fuc(a1-3)]GlcNAc6S(b1-3)Gal(b1-4)Glc
Procedure, shortened: as §1

[7] = molecular target: Neu5Ac(a2-3)Gal6S(b1-4)[Fuc(a1-3)]GlcNAc6S(b1-3)Gal(b1-4)Glc
Procedure, shortened: as §1

[8] = molecular target: Neu5Ac(a2-6)Gal(b1-4)GlcNAc(b1-3)[Neu5Ac(a2-6)Gal(b1-4)GlcNAc(b1-6)]Gal(b1-4)Glc
Procedure, shortened: as §1

[9] = molecular target: Neu5Ac(a2-9)Neu5Ac(a2-3)Gal(b1-4)Glc
Procedure, shortened: as §1

[10] = molecular target: Neu5Gc(a2-3)Gal(b1-4)Glc
Procedure, shortened: as §1

[11] = molecular target: Glc(a1-6)Glc(a1-6)Glc(a1-6)Glc
Procedure, shortened: as §1

[12] = molecular target: GlcNAc(b1-2)[GlcNAc(b1-4)]Man(a1-3)[GlcNAc(b1-2)Man(a1-6)]Man(b1-4)GlcNAc(b1-4)GlcNAc
Procedure, shortened: as §1

[13] = molecular target: GlcNAc(b1-3)Gal(b1-4)GlcNAc(b1-2)Man(a1-3)[GlcNAc(b1-3)Gal(b1-4)GlcNAc(b1-2)Man(a1-6)]Man(b1-4)GlcNAc(b1-4)[Fuc(a1-6)]GlcNAc
Procedure, shortened: as §1

[14] = molecular target: GlcNAc(b1-3)Gal(b1-4)GlcNAc(b1-3)Gal(b1-4)GlcNAc(b1-2)Man(a1-3)[GlcNAc(b1-3)Gal(b1-4)GlcNAc(b1-3)Gal(b1-4)GlcNAc(b1-2)Man(a1-6)]Man(b1-4)GlcNAc(b1-4)[Fuc(a1-6)]GlcNAc
Procedure, shortened: as §1

[15] = molecular target: GlcNAc(b1-3)Gal(b1-4)GlcNAc(b1-3)Gal(b1-4)GlcNAc(b1-2)[GlcNAc(b1-3)Gal(b1-4)GlcNAc(b1-3)Gal(b1-4)GlcNAc(b1-6)]Man(a1-6)[GlcNAc(b1-3)Gal(b1-4)GlcNAc(b1-3)Gal(b1-4)GlcNAc(b1-2)Man(a1-3)]Man(b1-4)GlcNAc(b1-4)[Fuc(a1-6)]GlcNAc
Procedure, shortened: as §1

[16] = molecular target: GlcNAc(b1-3)GalNAc
Procedure, shortened: as §1

[17] = molecular target: Kdn(a2-3)Gal(b1-4)Glc
Procedure, shortened: as §1

[18] = molecular target: Man(a1-2)Man(a1-3)[Man(a1-2)Man(a1-6)]Man(a1-6)[Man(a1-2)Man(a1-2)Man(a1-3)]Man
Procedure, shortened: as §1

[19] = molecular target: Man(a1-3)[Man(a1-6)]Man(a1-6)[Man(a1-2)Man(a1-3)]Man(b1-4)GlcNAc(b1-4)GlcNAc
Procedure, shortened: as §1

[20] = molecular target: Man(a1-3)[Man(a1-6)]Man(a1-6)[Man(a1-3)]Man
Procedure, shortened: as §1

[21] = molecular target: Neu5Ac(a2-3)Gal(b1-3)GalNAc(b1-4)[Neu5Ac(a2-3)]Gal(b1-4)Glc
Procedure, shortened: as §1

[22] = molecular target: Neu5Ac(a2-3)Gal(b1-3)GalNAc6S
Procedure, shortened: as §1

[23] = molecular target: Neu5Ac(a2-3)Gal(b1-3)[Fuc(a1-4)]GlcNAc
Procedure, shortened: as §1

[24] = molecular target: Neu5Ac(a2-3)Gal(b1-4)GlcNAc(b1-2)Man(a1-3)[Neu5Ac(a2-3)Gal(b1-4)GlcNAc(b1-2)Man(a1-6)]Man(b1-4)GlcNAc(b1-4)GlcNAc
Procedure, shortened: as §1

[25] = molecular target: Neu5Ac(a2-3)Gal(b1-4)GlcNAc(b1-2)[Neu5Ac(a2-3)Gal(b1-4)GlcNAc(b1-4)]Man(a1-3)[GlcNAc(b1-4)][Neu5Ac(a2-3)Gal(b1-4)GlcNAc(b1-4)Man(a1-6)]Man(b1-4)GlcNAc(b1-4)GlcNAc
Procedure, shortened: as §1

[26] = molecular target: Neu5Ac(a2-3)Gal(b1-4)[Fuc(a1-3)]GlcNAc(b1-3)Gal(b1-4)GlcNAc
Procedure, shortened: as §1

[27] = molecular target: Neu5Ac(a2-3)[GalNAc(b1-4)]Gal(b1-4)GlcNAc
Procedure, shortened: as §1

[28] = molecular target: Neu5Ac(a2-6)Gal(b1-4)GlcNAc(b1-6)[Gal(b1-3)GlcNAc(b1-3)]Gal(b1-4)Glc
Procedure, shortened: as §1

[29] = molecular target: Neu5Ac(a2-8)Neu5Ac(a2-3)[GalNAc(b1-4)]Gal(b1-4)Glc
Procedure, shortened: as §1

[30] = molecular target: Neu5Ac9Ac(a2-3)Gal(b1-4)GlcNAc
Procedure, shortened: as §1

[31] = molecular target: Neu5Ac9Ac(a2-6)Gal(b1-4)GlcNAc
Procedure, shortened: as §1

[32] = molecular target: Neu5Gc(a2-3)Gal(b1-4)GlcNAc
Procedure, shortened: as §1

[33] = molecular target: Neu5Gc(a2-8)Neu5Gc(a2-3)Gal(b1-4)GlcNAc
Procedure, shortened: as §1

[34] = molecular target: Neu5Gc(b2-6)Gal(b1-4)GlcNAc
Procedure, shortened: as §1

Row | Binder | glycan array binding signal (z-score) [1] | glycan array binding signal (z-score) [2] | glycan array binding signal (z-score) [3] | glycan array binding signal (z-score) [4] | glycan array binding signal (z-score) [5] | glycan array binding signal (z-score) [6] | glycan array binding signal (z-score) [7] | glycan array binding signal (z-score) [8] | glycan array binding signal (z-score) [9] | glycan array binding signal (z-score) [10] | glycan array binding signal (z-score) [11] | glycan array binding signal (z-score) [12] | glycan array binding signal (z-score) [13] | glycan array binding signal (z-score) [14] | glycan array binding signal (z-score) [15] | glycan array binding signal (z-score) [16] | glycan array binding signal (z-score) [17] | glycan array binding signal (z-score) [18] | glycan array binding signal (z-score) [19] | glycan array binding signal (z-score) [20] | glycan array binding signal (z-score) [21] | glycan array binding signal (z-score) [22] | glycan array binding signal (z-score) [23] | glycan array binding signal (z-score) [24] | glycan array binding signal (z-score) [25] | glycan array binding signal (z-score) [26] | glycan array binding signal (z-score) [27] | glycan array binding signal (z-score) [28] | glycan array binding signal (z-score) [29] | glycan array binding signal (z-score) [30] | glycan array binding signal (z-score) [31] | glycan array binding signal (z-score) [32] | glycan array binding signal (z-score) [33] | glycan array binding signal (z-score) [34]
1 | B1 | -0.151 | -0.234 | -0.287 | -0.287 | -0.243 | 0.435 | 2.31 | -0.287 | 8.12 | -0.038 | – | – | – | – | – | – | – | – | – | – | – | – | – | – | – | – | – | – | – | – | – | – | – | –
2 | B2 | – | – | – | – | – | – | – | – | – | – | -0.278 | -0.21 | -0.199 | -0.176 | -0.093 | -0.243 | -0.263 | -0.233 | -0.22 | -0.232 | -0.24 | -0.246 | -0.296 | -0.249 | -0.243 | -0.288 | -0.198 | -0.13 | -0.297 | -0.225 | -0.239 | -0.274 | -0.215 | -0.194

Source: the supplement of paper PMC8728848
